Sampled rows, rich in hits. Any-hit rate of the full collection: about 1.6%.
PERK inh: blocks human PERK kinase; inhibition, % at 5.6 µM; CHO PERK-DD fusion, SEAP luminescence translation reporter; 0.17% of 220,000 active; Q9NZJ5;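 active = inhibition above the mean inhibition of all tested compounds plus 3 SD, set separately per screening campaign, cut at about 2.9% in these data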;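 also: PERK kinase domain activated by AP20187 dimerizer at 100 nM; 0% = DMSO with dimerizer and 100% = rapamycin at 8.4 µM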
MLLE-PAM2 inh: blocks PAM2 peptide binding to the PABP1 MLLE domain; GST-MLLE / FITC-PAM2 fluorescence polarization; inhibition, % at 20 µM; 0.36% of 360,000 active; in the data active = inhibition above about 35%, passing the limit was not always enough;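 also: plate controls were DMSO wells with GST-MLLE for no effect and wells lacking GST-MLLE protein for full effect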
eIF4H inh: inhibitors of RNA binding by human eIF4H; Q15056; eIF4H fluorescence polarization binding assay; inhibition, % at 35 µM; 0.94% of 290,000 active; AID 2012;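 also: calls also rest on retests at 20 µM and on dose response follow-up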
eIF4E-4G inh: eIF4E/eIF4G interaction inhibition in translation initiation; P63073+Q04637; TR-FRET eIF4E-eIF4GI(517-606) binding, 2 h; inhibition, % at 21.7 µM; 0.37% of 220,000 active; AID 782;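 active = inhibition above about 30%, limit read from the data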;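 also: 0% = full FRET control wells and 100% = background wells lacking eIF4GI fragment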
PABP FP inh: PABP-poly(A) binding inhibition. PABP-poly(A) RNA binding, fluorescence polarization. inhibition, % at 35 µM. 1% of 290,000 active;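 also: calls also rest on retests at 20 µM and on dose response follow-up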
* = called active by the depositor; ? = inconclusive; · = not tested or not shown; + = active, no number; [ ] = remark or other dose. Unless noted, no rule for the calls is given here.

SMILES	PERK inh	MLLE-PAM2 inh	eIF4H inh	eIF4E-4G inh	PABP FP inh
Cc1cc(NC(=O)CSc2nccn2-c2cccc(Cl)c2)no1	·	69*	-5	·	-6
O=C(NNC(=S)NC(=O)c1ccccc1[N+](=O)[O-])c1ccccc1O	-1	16	16	-4	11
O=C(COC(=O)c1ccccc1Nc1cccc(C(F)(F)F)c1)NCc1ccco1	0	-16	54*	2	9
CCCCC(=O)NC(=S)Nc1ccccc1C(=O)Nc1ccccc1	0	40*	-1	4	-3
COc1ccc(CCNC(=O)COc2ccc3c(C)cc(=O)oc3c2)cc1	·	-5	·	·	·
NC(=O)Cn1cc(C(=O)c2cccs2)c2ccccc21	0	-19	-4	-2	-6
COc1ccc(C(=O)O/N=C(\C)c2nccs2)cc1	0	-9	-7	1	-2
Cc1cc2cc(CNC(=O)c3ccc(S(=O)(=O)N(C)C)cc3)ccc2n1C	2	50*	?	-3	5
CN(c1ccc(C(=O)NC2CCCCC2)cc1)S(=O)(=O)c1ccccc1	·	11	-6	·	12
CC(=O)c1cccc(NC(=S)NC(=O)c2ccccc2Cl)c1	-1	22	-9	4	-2
COc1cccc(CCc2nnc(CCC(=O)NCCc3cccc(C)n3)o2)c1	0	8	8	-3	7
O=c1[nH]c2cc3c(cc2cc1CN(CCc1ccccc1)Cc1nnnn1CC1CCCO1)OCO3 (stereo not drawn)	0	10	?	8	120*
CC(C)c1ccc(Nc2nc(Cl)nc(NCc3ccco3)n2)cc1	0	-14	-8	-9	3
N=C1/C(=C\c2ccc(-c3cc(Cl)cc(Cl)c3)o2)C(=O)N=C2SC=C(c3ccccc3)N12	1	-6	35	-6	-10
Cc1cc(OC(C)C(=O)NC(Cc2c[nH]c3ccc(O)cc23)C(=O)O)c2c(C)cc(=O)oc2c1 (stereo not drawn)	·	7	56	·	31
Cc1ccc(CN2CC(N3CCN(CCO)CC3)CS2(=O)=O)cc1 (stereo not drawn)	·	7	·	·	·
N#Cc1c(SCC(=O)Nc2nc3ccc(Br)cc3s2)sc2c(O)cc(=O)[nH]c12	·	-35	73*	·	48*
COC(=O)[C@H]1C[C@@H]1[C@H](NC(=O)c1ccccc1)c1ccccc1	0	13	-1	8	10
CC(Sc1nnc(N)s1)c1ccccc1Cl (stereo not drawn)	0	22	4	-1	9
Cc1ccccc1NC(=O)Cn1nnc2c(cnn2-c2ccc(F)cc2)c1=O	1	-15	-12	41*[fluorescence artefact?]	-6
CCC(NC(=O)c1ccc(C#CC2(O)CCCCC2)cc1)C(=O)O (stereo not drawn)	2	8	3	2	-4
CCC1([N+](=O)[O-])COC(c2ccc(OC)cc2)OC1 (stereo not drawn)	·	0	·	·	·
O=C(O)C1CC(c2ccccc2F)=NO1 (stereo not drawn)	1	15	-2	48*	-7
Cc1ccc(S(=O)(=O)CCSc2nc(C)cc(C(F)(F)F)c2C#N)cc1	1	-19	83*	11	1.4*
CC(=O)c1c(C)nc(-c2ccc(Cl)cc2)nc1N=CN(C)C	0	-8	14	60*	17
SMILES	PERK inh	MLLE-PAM2 inh	eIF4H inh	eIF4E-4G inh	PABP FP inh
CCCCOC(=O)c1ccc(NC(=S)NC(=O)c2ccco2)cc1	·	29	3	·	14
CC1CCc2cc(F)ccc2N1C(=O)C12CCC(C)(C(=O)O1)C2(C)C (stereo not drawn)	1	-4	-4	2	2
Cc1ccc(C(=O)N/N=C/c2cn(Cc3ccccc3)c3ccccc23)cn1	-2	1	-8	6	-2
c1csc(-c2nnsc2-c2nc3ccccc3[nH]2)c1	0	-1	69*	1	90*
COc1cc2c(C#N)c(N3CCCCC3)nc(N)c2c(N)n1	-1	-12	91*	-6	102*
O=C(NCC1CCCO1)c1cc(-c2ccncc2)nc2ccccc12 (stereo not drawn)	·	12	·	·	·
CCOC(=O)c1cccc(-n2cccc2/C=C2\NC(=O)N(CC(=O)O)C2=O)c1	·	-1	·	·	·
O=C1ON=C(c2ccccc2)/C1=C/c1ccc(O)c(O)c1	·	-69	51	·	15*
CCn1c(SCC(=O)Nc2nc(-c3ccc(C)cc3)cs2)nnc1-c1ccccc1	0	-2	7	-5	2
O=[N+]([O-])c1c(Nc2ccc(O)cc2)cc(Cl)c2nonc12	·	39*	9	·	4
N#Cc1c(SCC(=O)Nc2nccs2)sc2c(O)cc(=O)[nH]c12	·	-23	68*	·	38*
CC(C)c1ccc(NC(=O)CCNC(=O)Cn2ccc3ccccc3c2=O)cc1	·	4	-10	·	9
C=C(C)CN(CC)c1nc(N)c2c(N)nc3c(c2c1C#N)CC(=O)N3C12CC3CC(CC(C3)C1)C2	1	-14	76*	-16	62*
COc1cc(NC(=O)COc2c(C)cc(C)cc2[N+](=O)[O-])c(OC)cc1Cl	0	-2	-14	3	4
Cc1c(C(O)CN2CCN(Cc3ccc4c(c3)OCO4)CC2)c2ccccc2n1C (stereo not drawn)	-1	-4	82*	1	81*
FC(F)(F)c1cccc(NC(=S)NCc2ccccn2)c1	0	21	-6	-4	4
O=C(CCSc1ccccc1)NC1CCCCCC1	0	-4	10	0	93*
CCOC(=O)c1c(C)n(-c2ccc(C)cc2)c2ccc(OCC(O)CN3CCN(C)CC3)cc12 (stereo not drawn)	0	-11	0	15	-3
COc1ccc(CCNC(=O)CSc2ccc(-c3ccco3)nn2)cc1OC	0	9	4	1	23
CC(C)CC1C(C#N)=C(N)Oc2n[nH]c(-c3cccs3)c21 (stereo not drawn)	-1	2	-5	-2	2
O=C(Nc1cccc(Cl)c1)Nc1sccc1-c1nc2ccccc2s1	0	-100	79	1	12*
COc1ccc(-c2cn3cccnc3n2)cc1NC(=O)c1cc(OC)c(OC)c(OC)c1	1	6	+	4	77*
CN(CC(=O)Nc1cccc(F)c1)C(=O)CNS(=O)(=O)c1ccc(N(C)C)c([N+](=O)[O-])c1	·	46*	·	·	·
O=C(NCc1ccco1)c1ccc(S(=O)(=O)N2CCCCCC2)cc1	·	0	·	·	·
C=CCO/N=C(/C)c1ccc(Oc2cnccn2)cc1	0	2	7.9*	0	74*
SMILES	PERK inh	MLLE-PAM2 inh	eIF4H inh	eIF4E-4G inh	PABP FP inh
CC(=O)Nc1ccc(NC(=O)C(F)(F)F)cc1	1	-2	-4	2	-8
COc1ccc(N2Cc3ccc(C(=O)N/N=C\c4ccc(O)cc4O)cc3C2)cc1	·	·	65*	·	20
Cc1cc(Cl)ccc1OCC(=O)OCC(=O)NC1CCS(=O)(=O)C1 (stereo not drawn)	·	-1	·	·	·
Cc1cc(C(=O)CSc2n[nH]c(N)n2)c(C)n1-c1ccc(F)cc1	0	-8	76*	8	6.2*
COC(=O)c1cc(NC(=O)c2cc(-c3ccc(OC)cc3)oc2C(F)(F)F)ccc1N1CCOCC1	-2	1	-5	1	2
O=C(CSc1ccccc1F)NC(=O)NCc1ccco1	1	-2	77*	6	14*
COc1cc(/C=C2\S/C(=N/S(=O)(=O)Cc3ccccc3)NC2=O)c([N+](=O)[O-])cc1OC	1	23	1	-3	24

From PubChem BioAssay
